Results: PubChem BioAssay (Tox21)
Several values for one entry are separate records, joined by “and”; a condition that tells them apart may be missing. Equal values may be shown once. Results filed as inconclusive are left out. More than one record can exist for a structure, and the calls need not agree. Activity calls are given as the source filed them. Unless noted, calls come from the whole dose curve; as a rule, active = well fitted curve in the direction sought with a large enough effect in the repeat runs; inconclusive = weak or mixed curves; inactive = no such curve, though single readings can be large; an effect the other way counts as inactive or inconclusive. Residues, ends and D or L forms follow the SMILES beside them.

How the values were obtained:
[1] = qHTS assay for small molecule agonists of the p53 signaling pathway (AID 651631; calls by dose curve; note: nearly all actives have a fitted effect of over 15% in size; note: potency is the fitted concentration of half-maximal effect)
Outline: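 Testing took place in human colorectal HCT-116 cells with stable p53RE-driven beta-lactamase. After 16 h of compound exposure at 37 °C, a FRET substrate was added and fluorescence recorded 2 h later.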

[2] = qHTS assay for small molecules that induce genotoxicity in human embryonic kidney cells expressing luciferase-tagged ATAD5 (AID 651632); note: nearly all actives have a fitted effect of over 15% in size; note: potency is the fitted concentration of half-maximal effect
Outline: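 Cells were seeded at 2,000 per well, dosed with compound, and incubated 16 hr at 37C in 5% CO2. Luciferase activity was then quantified after a 30 min room-temperature incubation with Amplite.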

[3] = qHTS assay for small molecules that induce genotoxicity in human embryonic kidney cells expressing luciferase-tagged ATAD5 - cell viability (AID 651634; calls by dose curve; note: nearly all actives have a fitted effect of over 25% in size; note: potency is the fitted concentration of half-maximal effect)
Outline: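 Cells (HEK293T, luciferase-tagged ATAD5) are seeded at 2,000 per well, dosed with compound or DMSO vehicle, and incubated 15.5 hr at 37C and 5% CO2. CellTiter-Fluor is added for 30 min before fluorescence is measured.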

[4] = qHTS assay for small molecule disruptors of the mitochondrial membrane potential - cell viability (AID 720634; calls by dose curve; note: nearly all actives have a fitted effect of over 20% in size; note: potency is the fitted concentration of half-maximal effect)
Outline: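 Cytotoxicity was measured by ATP quantitation in HepG2 wells that had first been treated with compound for 1 hr and stained with m-MPI dye; CellTiter-Glo incubation was 30 min at room temperature.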

[5] = qHTS assay for small molecule disruptors of the mitochondrial membrane potential (AID 720635); note: potency is the fitted concentration of half-maximal effect
Outline: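 HepG2 cells (2,000/well) attached overnight at 37C, then took compound for 1 hr at 37C, 5% CO2. Mito-MPS dye was added for 30 min; fluorescence was read at 490/535 nm (monomers) and 540/590 nm (aggregates).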

[6] = qHTS assay to test for compound auto fluorescence at 590 nm (red) in HepG2 cells (AID 720674)
Outline: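 Compound auto-fluorescence is scored relative to Rose Bengal sodium, measured at 540/590 nm in live HepG2 cultures after 1 hr compound contact (37 C, 5% CO2).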

[7] = qHTS assay to test for compound auto fluorescence at 535 nm (green) in HepG2 cells (AID 720675)
[8] = qHTS assay to test for compound auto fluorescence at 460 nm (blue) in HEK293 cells (AID 720678)
Outline: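 Measured: blue fluorescence (Ex 405/Em 460 nm) of compound-treated HEK293 cells, incubated overnight at 37C with 5% CO2 and scaled to triamterene equivalents.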

[9] = qHTS assay to test for compound auto fluorescence at 590 nm (red) in HEK293 cells (AID 720679)
Outline: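 Using HEK293 cells at 2,000 per well, the screen added 23 nL of each compound after cell attachment and incubated overnight (37C, 5% CO2). The plate reader then captured red-label fluorescence, Ex/Em 540/590nm.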

[10] = qHTS assay for small molecule agonists of the p53 signaling pathway - cell viability (AID 651633; calls by dose curve; note: series mostly up to about 83 µM; nearly all actives have a fitted effect of over 30% in size)
Outline: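 p53RE-bla cells, seeded at 4,000 per well and rested 5 h at 37 C/5% CO2, received compounds in DMSO for 16 h at 37 C. CellTiter-Glo was then added, and luminescence was read after 30 min at room temperature to gauge cytotoxicity.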

Measured: Potency

NC(=O)NC1NC(=O)NC1=O (stereo unspecified)
not listed: [10]
inactive: all other assays above

NNC(=O)c1ccncc1
inactive: all assays above

CC(O)CN(CCN(CC(C)O)CC(C)O)CC(C)O (stereo unspecified)
not listed: [10]
inactive: all other assays above

Cc1ccc(O)cc1
inactive: all assays above

CCCN(CCC)S(=O)(=O)c1ccc(C(=O)O)cc1
inactive: all assays above

Cc1cc(=O)n(-c2ccccc2)n1C
inactive: all assays above

CC(O)C(=O)O (stereo unspecified)
not listed: [10]
inactive: all other assays above

O=c1ccc2ccccc2o1
inactive: all assays above

CCCCC(CC)COC(=O)/C=C/c1ccc(OC)cc1 (stereo unspecified)
active: [5] 54.2 µM
not listed: [10]
inactive: all other assays above

Nc1ccn([C@H]2CC[C@@H](CO)O2)c(=O)n1
inactive: all assays above

COC(=O)[C@H](Cc1ccccc1)NC(=O)[C@@H](N)CC(=O)O (H-Asp-Phe-OMe)
not listed: [10]
inactive: all other assays above

NC(=O)c1ccccc1O
inactive: all assays above

NC(=O)c1cnccn1
not listed: [10]
inactive: all other assays above

CC(=O)Nc1nnc(S(N)(=O)=O)s1
inactive: all assays above

COc1ccc2[nH]cc(CCNC(C)=O)c2c1
not listed: [10]
inactive: all other assays above

Cc1noc(NS(=O)(=O)c2ccc(N)cc2)c1C
not listed: [10]
inactive: all other assays above

CCCNC(=O)NS(=O)(=O)c1ccc(Cl)cc1
inactive: all assays above

CCOc1ccc(NC(=O)CC(C)O)cc1 (stereo unspecified)
inactive: all assays above

Nc1ccc(S(=O)(=O)Nc2nccs2)cc1
not listed: [10]
inactive: all other assays above

O=S(=O)(O)c1ccc2cc(O)ccc2c1
inactive: all assays above

Nc1ccc(C(=O)O)cc1
not listed: [10]
inactive: all other assays above

O=c1cc[nH]c(=S)[nH]1
not listed: [10]
inactive: all other assays above

C1N2CN3CN1CN(C2)C3
not listed: [10]
inactive: all other assays above

Cc1cc(=O)[nH]c(=S)[nH]1
inactive: all assays above

CC(C)(Oc1ccc(C2CC2(Cl)Cl)cc1)C(=O)O (stereo unspecified)
inactive: all assays above

NC(N)=NC(=O)c1nc(Cl)c(N)nc1N
not listed: [10]
inactive: all other assays above

O=C(O)c1cc(N=Nc2ccc(S(=O)(=O)Nc3ccccn3)cc2)ccc1O
active: [3] 23.7 µM and 27.4 µM and 48.6 µM
not listed: [10]
inactive: all other assays above

Oc1ccc(/C=C/c2cc(O)cc(O)c2)cc1
active: [1] 54.5 µM | [2] 2.54 µM and 2.46 µM and 3.06 µM | [3] 24.3 µM | [5] 2.11 µM and 692 nM and 969 nM
not listed: [10]
inactive: all other assays above

CC1(C)[C@@H]2CC[C@@]1(C)C(=O)C2
inactive: all assays above

CC(=O)NS(=O)(=O)c1ccc(N)cc1
inactive: all assays above

O=C(O)c1[nH]n(-c2ccc(S(=O)(=O)O)cc2)c(=O)c1N=Nc1ccc(S(=O)(=O)O)cc1
active: [3] 30.7 µM and 57.1 µM
not listed: [10]
inactive: all other assays above

Nc1ccc(O)c(C(=O)O)c1
inactive: all assays above

c1ccc2[nH]ccc2c1
not listed: [10]
inactive: all other assays above

O=C(O)c1cccc([N+](=O)[O-])c1
inactive: all assays above

CCCCCCCCCCCCCCCC(=O)O
not listed: [10]
inactive: all other assays above

O=C(O)CCCCCCCC(=O)O
inactive: all assays above

O=C(O)c1cccnc1
not listed: [1] | [2] | [10]
inactive: all other assays above

NS(=O)(=O)c1cc(C(=O)O)c(NCc2ccco2)cc1Cl
not listed: [1] | [5] | [10]
inactive: all other assays above

NC(N)=O
not listed: [1]
inactive: all other assays above

OCCc1ccccc1
not listed: [2] | [10]
inactive: all other assays above

O=C1NC(=O)c2ccccc21
not listed: [1] | [2]
inactive: all other assays above

CC(O)CO (stereo unspecified)
not listed: [10]
inactive: all other assays above

Cc1ccc(S(=O)(=O)NC(=O)NN2CCCCCC2)cc1
not listed: [1] | [10]
inactive: all other assays above

Nc1ccc(S(=O)(=O)c2ccc(N)cc2)cc1
not listed: [10]
inactive: all other assays above

O=S(=O)(O)NC1CCCCC1
inactive: [3] | [4] | [6] | [7] | [8] | [9]

O=C(O)CCC(=O)O
not listed: [1] | [10]
inactive: all other assays above

CC(C)[C@@H]1CC[C@@H](C)C[C@H]1O
not listed: [1] | [10]
inactive: all other assays above

Cc1ccc(C)c(OCCCC(C)(C)C(=O)O)c1
not listed: [1] | [10]
inactive: all other assays above

O=C(O)CCCCC(=O)O
inactive: [1] | [6] | [7] | [8] | [9]

CCCC(O)C(CC)CO (stereo unspecified)
not listed: [10]
inactive: all other assays above

O=C1CN(/N=C/c2ccc([N+](=O)[O-])o2)C(=O)N1
active: [5] 21.1 µM and 21.6 µM and 21.7 µM
not listed: [3] | [10]
inactive: all other assays above

CCCCC1C(=O)N(c2ccccc2)N(c2ccccc2)C1=O
not listed: [4] | [5] | [10]
inactive: all other assays above

CCCC(CCC)C(=O)O
not listed: [1] | [10]
inactive: all other assays above

CC(=O)OCC(COC(C)=O)OC(C)=O
not listed: [1] | [10]
inactive: all other assays above

O=C(c1ccccc1)c1ccccc1
inactive: [1] | [4] | [6] | [7] | [8] | [9]

O=C(O)CS
not listed: [1] | [10]
inactive: all other assays above

OC(Cn1cncn1)(Cn1cncn1)c1ccc(F)cc1F
not listed: [1]
inactive: all other assays above

Cc1cn([C@H]2C[C@H](N=[N+]=[N-])[C@@H](CO)O2)c(=O)[nH]c1=O
not listed: [2] | [3]
inactive: all other assays above

O=C(O)C(=O)O
not listed: [1]
inactive: all other assays above

Cc1ccccc1C(OCCN(C)C)c1ccccc1 (stereo unspecified)
not listed: [1] | [5] | [10]
inactive: all other assays above

COc1c2occc2cc2ccc(=O)oc12
not listed: [2] | [3] | [5]
inactive: all other assays above

CCC1(c2ccccc2)C(=O)NCNC1=O
not listed: [2] | [3] | [10]
inactive: all other assays above

Cn1c(=O)c2[nH]cnc2n(C)c1=O
inactive: [1] | [4] | [6] | [7] | [8] | [9]

O=C(c1ccccc1)C(O)c1ccccc1 (stereo unspecified)
inactive: [2] | [3] | [6] | [7] | [8] | [9]

O=NO
not listed: [1] | [2]
inactive: all other assays above

O=C(C1CCCCC1)N1CC(=O)N2CCc3ccccc3C2C1 (stereo unspecified)
not listed: [1] | [2] | [10]
inactive: all other assays above

C[C@]12C=CC(=O)C=C1CC[C@@H]1[C@@H]2[C@@H](O)C[C@@]2(C)[C@H]1CC[C@]2(O)C(=O)CO
not listed: [5] | [10]
inactive: all other assays above

CCCCOC(=O)CC(CC(=O)OCCCC)(OC(C)=O)C(=O)OCCCC
active: [5] 8.73 µM
inactive and 7.78 µM (active): [4]
not listed: [10]
inactive: all other assays above

C/C=C/c1ccc(OC)cc1
inactive: [3] | [4] | [6] | [7] | [8] | [9]

CNC[C@H](O)c1cccc(O)c1
not listed: [2] | [10]
inactive: all other assays above

Cn1cc[nH]c1=S
not listed: [1] | [10]
inactive: all other assays above

N=C(N)c1ccc(OCCCCCOc2ccc(C(=N)N)cc2)cc1
not listed: [1] | [5] | [10]
inactive: all other assays above
